Measured values: PubChem BioAssay
Calls of active or inactive are those of the source. Unless noted, how the calls were made is not given here.

Experiments:
[1] = tested on: Wnt5a (protein binding on small-molecule microarray); assay: Wnt5a binders on small-molecule microarray, primary screen, biophysical, 635/667 nm fluorescence (AID 1142); details: 635 nm fluorescence, higher = more signal;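 further: fluorescence read at 667 nm with signal to noise per printed feature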
[2] = cell viability in Huh7 cells, primary screen, cytotoxicity control for HCV replication inhibitor project, CellTiter-Glo luminescence, basal, 48 h (AID 1143); details: Huh7 HCV replicon, higher = more signal, called active from +8 up or from −8 down;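 further: Huh7 hepatoma cells carrying a hepatitis C replication reporter with no stimulus; test concentration not given here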
[3] = P. aeruginosa biofilm formation inhibitors, primary screen, PAO1 strain, BacTiter-Glo luminescence, LB-PBS (AID 1144); details: 12 h, higher = more signal
[4] = CREB reporter modulators without forskolin, primary screen, cell-based, PC12, CRE-LacZ reporter, unstimulated (AID 1145); details: no forskolin, luminescence, 4.5 h, higher = more signal, called active from +8 up or from −8 down
[5] = CREB reporter modulators under forskolin, primary screen, cell-based, PC12, CRE-LacZ reporter, forskolin-stimulated (AID 1146); details: luminescence, 4.5 h, higher = more signal, called active from +8 up or from −8 down;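 further: PC12 cells with 6xCRE LacZ reporter stimulated by forskolin 10 µM; beta-galactosidase reporter signal reflecting CREB driven transcription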
[6] = target: Streptavidin (Streptomyces avidinii) (UniProt P22629); assay: streptavidin binders on small-molecule microarray, primary screen, artefact control for SMM compound annotation, biophysical, 635/667 nm fluorescence (AID 1147); details: streptavidin binding, higher = more signal;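 further: signal reflects streptavidin binding to arrayed compounds as a control protein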
Sequence of Streptavidin (Streptomyces avidinii) (P22629 whole entry, looked up): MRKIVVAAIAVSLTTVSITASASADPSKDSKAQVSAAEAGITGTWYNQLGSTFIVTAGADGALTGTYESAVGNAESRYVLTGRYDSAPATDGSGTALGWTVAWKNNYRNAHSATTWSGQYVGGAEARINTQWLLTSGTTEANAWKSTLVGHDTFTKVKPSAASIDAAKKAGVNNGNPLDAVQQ

[7] = small-molecule binders of probe aInhba, primary screen, biochemical, small-molecule microarray, 635/667 nm fluorescence (AID 1148); details: higher = more signal;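 further: score merges 667nm spot fluorescence with signal-to-noise for antibody binding to printed compounds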
Torsin-1A (Homo sapiens) [8] = target: Torsin-1A (Homo sapiens) (UniProt O14656); assay: torsin A binders from cell lysate, primary screen, small-molecule microarray, wild-type, 635/667 nm (AID 1149); details: COS7 hTOR1A-WT lysate, 635 nm fluorescence, higher = more signal
Sequence of Torsin-1A (Homo sapiens) (O14656 whole entry, looked up): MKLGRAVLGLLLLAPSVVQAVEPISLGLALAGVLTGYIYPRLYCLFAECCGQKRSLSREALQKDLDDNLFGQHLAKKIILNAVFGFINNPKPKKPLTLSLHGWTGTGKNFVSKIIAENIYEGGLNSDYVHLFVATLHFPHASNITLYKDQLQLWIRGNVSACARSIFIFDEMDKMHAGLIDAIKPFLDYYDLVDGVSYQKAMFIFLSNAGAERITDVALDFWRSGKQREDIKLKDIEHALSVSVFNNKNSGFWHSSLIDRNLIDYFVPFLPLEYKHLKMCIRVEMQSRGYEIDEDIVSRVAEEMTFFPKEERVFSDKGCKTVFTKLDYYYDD

Torsin-1A (Homo sapiens) [9] = target: Torsin-1A (Homo sapiens) (UniProt O14656); assay: small-molecule binders of mutant TOR1A in lysate, primary screen, cell lysate, small-molecule microarray, COS7 lysate, 635/667 nm fluorescence (AID 1150); details: COS7 hTOR1A mutant lysate, 635 nm fluorescence, higher = more signal;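 further: score pools 667 nm emission and signal to noise measuring lysate protein binding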
[10] = tested on: Sonic hedgehog protein (Shh); assay: small-molecule binders of Shh protein, primary screen, biochemical, small-molecule microarray, 635/667 nm fluorescence (AID 1151); details: small-molecule microarray binding, 635 nm fluorescence; higher = more signal;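 further: Shh protein binding to compounds spotted on small-molecule microarray slides; score combines spot fluorescence intensity with signal-to-noise across triplicate slides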

Structure (SMILES)	composite z-score [1]	z-score [2]	z-score [3]	z-score [4]	z-score [5]	composite z-score [6]	composite z-score [7]	composite z-score (Torsin-1A (Homo sapiens) [8])	composite z-score (Torsin-1A (Homo sapiens) [9])	composite z-score [10]
COC(=O)C(CC#Cc1ccc2c(c1)[C@]1(C(=O)N2)[C@H](C(=O)Nc2nc3ccccc3s2)[C@H]2C(=O)O[C@H](c3ccccc3)[C@H](c3ccccc3)N2[C@@H]1c1ccccc1OCCO)C(=O)OC	0.573	-5 (inactive)	-0.438 (inactive)	0.389 (inactive)	0.372 (inactive)	0.679	0.12	0.25	0.733	1.03
C=C(COC)/C(=C/C[C@@H](OC(=O)c1ccncc1)c1ccc(CO)o1)c1cc(C(=O)OC)ccc1OC	1.08	-0.158 (inactive)	-0.985 (inactive)	0.904 (inactive)	1.31 (inactive)	0.207	-0.0645	1.1	0.756	2.17
COCCOC(=O)N1C(=O)[C@@]2(c3cc(C#CCC(C(=O)OC)C(=O)OC)ccc31)[C@H](c1ccccc1OCCO)N1[C@H](c3ccccc3)[C@H](c3ccccc3)OC(=O)[C@H]1[C@@H]2C(=O)NC[C@H](O)c1ccccc1	0.851	-4.23 (inactive)	0.166 (inactive)	-0.195 (inactive)	2.22 (inactive)	0.0919	0.158	0.555	0.389	1.98
CCOC(=O)C[C@H]1[C@H](OC(=O)c2cc3ccccc3oc2=O)[C@@H](NC(=O)c2ccccc2)c2cc(OCCCO)ccc2N1C(=O)c1ccc2ccccc2n1	0.343	-0.468 (inactive)	0.594 (inactive)	9.1 (active)	-0.539 (inactive)	0.865	-0.0405	0.0356	0.611	0.954
CC(=O)NCCCC[C@@H]1NC(=O)[C@@H]2C[C@H](C(=O)NCCCCCNC(=O)CS)[C@H](c3cccc(OCCO)c3)N2C1=O	-0.149	-1.12 (inactive)	-0.617 (inactive)	-1.48 (inactive)	-1.4 (inactive)	-0.526	-0.101	0.653	0.541	1.62
COCCOC(=O)N1C(=O)[C@@]2(c3cc(C#Cc4ccc(OC)cc4)ccc31)[C@H](c1ccccc1OCCO)N1[C@H](c3ccccc3)[C@H](c3ccccc3)OC(=O)[C@H]1[C@@H]2C(=O)NC[C@H](O)c1ccccc1	0.609	-3.23 (inactive)	-0.436 (inactive)	-0.602 (inactive)	-0.0611 (inactive)	0.115	0.143	0.175	0.525	2.21
COC(=O)[C@@]1(Cc2ccc(F)cc2)[C@H]2c3cc(C(=O)N4CCCC4)n(Cc4ccc(S(C)(=O)=O)cc4)c3C[C@H]2CN1C(=O)c1ccccc1	0.196	-1.71 (inactive)	0.53 (inactive)	0.39 (inactive)	0.363 (inactive)	1.19	0.864	0.181	0.861	-0.716
